# Phagocyt inh: blocks phagocytosis by macrophages | AID 1029 | J774A.1 macrophage IgG-bead phagocytosis, imaging | inhibition, % at 5 µM | actives 0.07% (n = 110,000);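 active means inhibition above the mean of the plate negative controls plus 5 SD, cut at about 13% in these data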;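 further: phagocytic index as fraction of beads internalized from green versus red external bead signal; plate controls were DMSO negative control for no effect and cytochalasin-D positive control for full effect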
# MRP reversal: reverses drug resistance mediated by MRP | H69AR cells + 2 uM doxorubicin, CellTiter-Glo, 72 h | differential viability (reversal), % at 10 µM | actives 0.04% (n = 85,000);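 active means viability drop by adding the cancer drug above about 55%, with treated viability meeting a 40% cutoff, limit read from the data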;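 further: viability without doxorubicin minus viability with 2 µM doxorubicin for each compound; larger differential means the compound sensitizes cells more to doxorubicin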
# MRP-1 activ: activates MRP-1; viability increase, % at 10 µM; H69AR cells + doxorubicin, viability rescue, CellTiter-Glo; actives 0.61% (n = 140,000);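 active means viability gain under doxorubicin at or above a set limit, the compound median plus 3 SD, cut at about 4.7% in these data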;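 further: MRP-1 overexpressing cells given doxorubicin 25 µM after compound pretreatment; 18-22 h compound pretreatment then 72 h with doxorubicin before readout; 0% = doxorubicin-only wells and 100% = vehicle-treated cells without doxorubicin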
# * marks the source's active call; other numbers are inactive results; · = not tested or not shown; + = active, no number; [ ] = another dose, or the depositor's remark. Hits are enriched below; roughly 0.72% of the tested compounds scored in any of these assays.
SMILES,Phagocyt inh,MRP reversal,MRP-1 activ
COc1ccc(S(=O)(=O)Nc2ccc(NC(C)=O)cc2)cc1,·,-1.4,-1.2
Clc1ccc(OCc2nc(-c3ccccn3)n[nH]2)cc1,1.0,-6.5,-5.8
N#C/C(=C\C1=C(N2CCOCC2)C(=C\c2ccc(Cl)cc2)/CC1)C(=O)Nc1ccccc1F,11.8,·,-5.4
Cc1nc(=O)c(-c2ccccc2)c(C)n1CCCO,0.3,·,-1.4
CC(=O)OCC(=O)[C@@]1(O)[C@H](C)C[C@H]2[C@@H]3CCC4=CC(=O)C=C[C@]4(C)[C@@]3(F)[C@@H](O)C[C@@]21C,·,-12.1,10.2*
CN1C(=O)CC(C(=O)O)SC1=Nc1cc(Cl)cc(Cl)c1 (configuration not stated),4.0,·,0.3
O=C(Cc1ccc(Br)cc1)N1CCN(c2ccccc2)CC1,-5.2,-13.4,-1.6
O=C(COc1ccc(Br)cc1)c1ccc2c(c1)CCCC2,·,·,5.1*
CC(/C=N/NC(=O)c1ccncc1)=C\c1ccccc1,·,·,1.6
Cc1cccc(NN=C2c3ccccc3-c3ccccc32)c1,-5.5,·,1.1
N#CCCN(C(=O)Nc1ccc(Cl)c(Cl)c1)c1ccccc1,0.2,·,-1.0
Cc1ccc(NC(=O)c2cccs2)cc1S(=O)(=O)Nc1cccc(Cl)c1,-10.1,·,2.5
Cc1cc(C)n(CCC(=O)N/N=C/c2ccc(O)cc2O)n1,-12.3,·,4.4
NC(=O)C1(N2CCCCC2)CCN(C(=O)c2cccn3c(=O)c4cc(Cl)ccc4nc23)CC1,-1.4,10.5,5.6*
COc1cccc(CSc2nc3cc4c(cc3cc2C)OCCO4)c1,-10.0,·,-2.1
CCC1=NN(C(=O)c2ccc(Br)cc2)C(O)(c2ccc(C)cc2)C1 (configuration not stated),-9.6,·,0.0
CC1=NN(c2ccc(C)cc2C)C(=O)C1C(c1ccccc1O)C1C(=O)N(c2ccc(C)cc2C)N=C1C (configuration not stated),-12.7,·,5.6*
COCCNc1oc(-c2ccccc2Cl)nc1C#N,0.1,6.0,0.8
Cc1ccc(-c2nc3ccc(NS(=O)(=O)c4ccccc4)cc3[nH]2)o1,142.8*,3.5,-0.8
O=[N+]([O-])c1cccnc1NCCNc1ncc(C(F)(F)F)cc1Cl,·,·,0.9
COc1cccc(CNC(=O)c2cc3oc4ccccc4c3n2C)c1OC,0.2,-10.0,-0.1
CCCCCCn1c(O)c(/C=C2\C=NN=C2c2ccccc2)sc1=S,2.6,·,5.3*
Cc1cccc2cc(CN(Cc3cccs3)S(=O)(=O)c3ccc4c(c3)OCCO4)c(=O)[nH]c12,·,·,9.3*
CCCCCC(=O)N/N=C/c1cc(Br)c(O)c(OC)c1,-1.6,·,-2.9
COc1ccccc1-c1nnc(SC2CCc3ccccc3NC2=O)s1 (configuration not stated),·,1.0,6.3*
SMILES,Phagocyt inh,MRP reversal,MRP-1 activ
Cc1cc2cc(CCNC(=O)C3c4ccccc4Oc4ccccc43)c(=O)[nH]c2cc1C,·,·,-4.8
Cc1ccc(OCC(=O)c2ccc3c(c2)CCCC3)cc1C,·,·,2.4
Cn1nnc(NC(=S)NC(=O)c2cccs2)n1,-3.4,·,-0.8
CC(Sc1nncn1C)C(=O)Nc1ccc(Cl)cn1 (configuration not stated),-11.3,·,4.9*
Cc1nc2cc(-c3ccsc3-n3c(C)ccc3C)[nH]n2c(=O)c1Cl,·,-10.0,6.0*
N/C(=N\OC(=O)COc1ccc(Br)cc1Cl)c1cccnc1,-3.9,·,0.0
O=C(NCc1ccc(F)cc1)c1noc2c1CCCC2,-1.8,3.3,4.9*
CCC(Sc1nc2ccccc2o1)C(=O)Nc1nnc(C)s1 (configuration not stated),-0.1,·,6.4*
COC(=O)c1sc(NC(=S)NC(=O)c2ccccc2)nc1C,-7.9,·,-1.8
O=C(Nc1cc(C(F)(F)F)ccc1N1CCOCC1)c1ccccc1,-0.6,·,0.5
CCCCOC(=O)c1ccc(NC(C)=O)cc1,-0.3,·,-1.4
COc1ccc(C(=O)C[n+]2ccc(-c3nnc4n3CCC4)cc2)cc1,-7.2,·,0.8
CCN(CC)CCN(Cc1cc2cc(C)cc(C)c2[nH]c1=O)C(=S)NCc1ccco1,-8.1,·,22.6*
Cc1cccc(C(=O)NNC(=O)CN2C(=O)c3ccccc3C2=O)c1,-6.0,·,4.8*
CCCN(CC(=O)Nc1ccc(F)c(F)c1F)CC(=O)Nc1c(Cl)cccc1Cl,-7.8,·,-3.9
CC(C)(C)c1ccc(-c2nc(-c3ccncc3)no2)cc1,·,9.4,6.2*
CCCCn1c(O)c(/C=C2\C=NN=C2c2ccccc2)sc1=S,-7.4,·,4.0
CCOC(=O)CNC(=O)c1ccc(C#CC2(O)CCCCC2)cc1,-5.5,·,-0.5
Cc1ccccc1NC(=O)CC1SC(=O)N(c2ccccc2)C1=O (configuration not stated),·,7.7,5.4*

# Assay outcomes (PubChem BioAssay)
